Vaccinia Venus: vaccinia inhibition (Venus reporter); hit rate 0.46% among 330,000; Potency, µM (highest dose often 36.5 µM), inactives show at the highest dose activity change, negative = inhibition, most hits filed as inhibitors; Vaccinia virus Venus reporter expression, fluorescence; calls by dose curve; tested in A549 cells; further: nearly all actives have a fitted effect of over 30% in size
Sm TGR inh: S. mansoni TGR enzyme inhibition; purified TGR, DTNB reduction, TNB absorbance 405 nm; Potency, µM (series often up to 114 µM), without a hit: at the top dose activity change, negative = inhibition, usual class: inhibitors; hit rate 3% among 360,000; active means well fitted inhibition curve with a large enough effect; inconclusive means small, poorly fitted or top-dose-only effect; inactive means no such curve, though single readings can be large or run the other way; further: nearly all actives have a fitted effect of over 60% in size
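TGR 20 nM + NADPH 100 uM (dispensed conc.), cpd preinc 15 min RT; start with NADPH (500 uM addition) then DTNB (15 mM addition). Kinetic TNB absorbance, 405 nm filter. Four-parameter Hill fit across titration.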
LASV entry inh: inhibitors of Lassa virus binding or cell entry | Potency, µM (series often up to 37.9 µM), without a hit: at the top dose activity change, negative = inhibition, most hits filed as inhibitors | Lassa virus pseudotype entry inhibition, cell reporter | AID 540256 | hit rate 1.2% among 300,000; calls by dose curve; tested in HEK293 cells; further: nearly all actives have a fitted effect of over 50% in size
Vaccinia mCherry: vaccinia inhibition (mCherry reporter). Vaccinia virus mCherry reporter infection, fluorescence. Potency, µM (titrated, usually from 36.5 µM), inactives show top-dose activity change, negative = inhibition, most hits filed as inhibitors. hit rate 0.63% among 310,000. AID 720579; calls by dose curve; tested in A549 cells; further: nearly all actives have a fitted effect of over 35% in size
FMDV inh: antivirals against foot and mouth disease virus; Potency, µM (series often up to 57.9 µM), without a hit: at the highest dose activity change, negative = inhibition, actives largely listed as inhibitors; FMDV antiviral cell-based qHTS; hit rate 1.2% among 410,000; calls by dose curve; tested in HEK293T cells; further: read-out not given here; nearly all actives have a fitted effect of over 45% in size
Marburg entry inh: inhibitors of Marburg virus binding or cell entry; hit rate 1.8% among 300,000; Marburg virus pseudotyped entry inhibition, cell reporter; Potency, µM (titrated, usually from 37.8 µM), without a hit: at the highest dose activity change, negative = inhibition, usual class: inhibitors; calls by dose curve; tested in HEK293 cells
* marks the source's active call; other numbers are inactive results; [ ] = remark or other dose. Only some compounds are listed: those with a hit (about 5.4% of all), similar ones and a draw of the others. On the % scale 0 is the no-effect control and ±100 the full control effect; potency means the concentration at half of the fitted maximal effect.

Screening COc1ccc(-n2nnc(-c3nsc(NC(=O)c4cccc(C)c4)n3)c2C)cc1OC returned Vaccinia Venus -11.5%, Sm TGR inh 3.8%, LASV entry inh -4.0%[46.1 µM], Vaccinia mCherry -11.4% and FMDV inh inconclusive.
Screening CC(=O)Nc1ccc2c(c1)OCCO2 returned Vaccinia Venus -12.4%, Sm TGR inh 9.4%, LASV entry inh 3.7%, FMDV inh 2.1% and Marburg entry inh 6.1%.
For CCCCCCCCC[n+]1cccc2c3ccccc3ccc21 the results were Vaccinia Venus 11.2µM*, Sm TGR inh 2.0%, LASV entry inh 2.82µM*, FMDV inh 0.0% and Marburg entry inh 2µM*.
For Fc1ccccc1/C=C1\CCCC2=C1Nc1nnnn1C2c1ccccc1F (stereo unspecified) the results were Vaccinia Venus -13.6%, Sm TGR inh 6.31µM*, LASV entry inh 10.2%[14.3 µM], Vaccinia mCherry inactive, FMDV inh -22.7% and Marburg entry inh 1.7%.
`Cc1ccc(S(=O)(=O)CC(CN2CCCCC2)N2CCCCC2)cc1` (stereo unspecified) gave Vaccinia Venus inconclusive, LASV entry inh 14.9%, Vaccinia mCherry inconclusive, FMDV inh 28.2µM* and Marburg entry inh 10.3%[46.1 µM].
Screening CC(C)OCCCNC(=O)C(=O)Nc1ccc2nc3n(c(=O)c2c1)CCCCC3 returned Vaccinia Venus 2.6%, Sm TGR inh 2.3%, LASV entry inh 16.2%[46.1 µM], Vaccinia mCherry 2.5%, FMDV inh -15.1% and Marburg entry inh 12.9%[46.1 µM].
Cc1cc(Cl)ccc1NC(=S)Nc1cccnc1 was read as Sm TGR inh 17.8µM*, LASV entry inh -1.1%, FMDV inh 35.9% and Marburg entry inh 6.6%.
Screening CNC(=S)NN=C(C)c1ccc(OC)cc1O returned Vaccinia Venus inconclusive, LASV entry inh 4.0%, Vaccinia mCherry 5.01µM*, FMDV inh 48.0% and Marburg entry inh inconclusive.
For Nn1cnc2scc(-c3ccco3)c2c1=O the results were Vaccinia Venus -9.6%, Sm TGR inh 35.5µM*, LASV entry inh -0.9%[46.1 µM], Vaccinia mCherry inactive, FMDV inh 1.9% and Marburg entry inh inconclusive.
`CC1CCN(c2nc3ccc(C(=O)O)cc3s2)CC1` gave Vaccinia Venus -4.1%, Sm TGR inh 0.0%, LASV entry inh 0.631µM*, Vaccinia mCherry inactive, FMDV inh inconclusive and Marburg entry inh inconclusive.
Cc1nn(C(C)(C)C)c(OC(=O)C(C)(C)C)c1Sc1ccccc1 was read as Vaccinia Venus -5.4%, Sm TGR inh 0.9%, LASV entry inh inconclusive, Vaccinia mCherry -1.5%, FMDV inh -28.9% and Marburg entry inh 21.9%[46.1 µM].
O[C@@H]1[C@@H](O)C=C2CCN3Cc4cc5c(cc4[C@H]1C23)OCO5 (stereo partly specified) was read as Vaccinia Venus 3.98µM*, Sm TGR inh -6.8%, Vaccinia mCherry inconclusive and FMDV inh inconclusive.
Screening CCc1cc(C(=O)N2CCc3c([nH]c4ccccc34)C2c2ccc(OC)cc2F)no1 (stereo unspecified) returned Vaccinia Venus -16.5%, Sm TGR inh -2.0%, LASV entry inh inconclusive, Vaccinia mCherry 11.2µM*, FMDV inh 13.7% and Marburg entry inh 0.891µM*.
Screening CS/C(=C\[N+](=O)[O-])Nc1ccc(F)cc1 returned Vaccinia Venus -7.8%, Sm TGR inh 0.251µM*, LASV entry inh -5.7%, Vaccinia mCherry inactive, FMDV inh -23.3% and Marburg entry inh -0.4%.
`Nc1ccc(-c2cnc(N)c(C(=O)c3cccnc3)n2)cn1` gave Vaccinia Venus 10µM*, Vaccinia mCherry inconclusive and FMDV inh 0.0%.
Screening COCCN1CCn2c(nc3cc(NC(=O)c4cccs4)ccc32)C1 returned Vaccinia Venus -7.9%, Sm TGR inh 17.8µM*, LASV entry inh inconclusive, Vaccinia mCherry inactive and Marburg entry inh 13.0%.
`O=C(O)C1=C[C@H](c2ccccc2)C[C@H](OCc2ccc(CO)cc2)O1` gave Vaccinia Venus -8.5%, Sm TGR inh inconclusive, Vaccinia mCherry inactive and FMDV inh -14.9%.
For O=C(/C=C/c1ccccc1Cl)c1ccc[nH]1 the results were Vaccinia Venus inconclusive, Sm TGR inh -13.8%, LASV entry inh 0.2%, Vaccinia mCherry 12.6µM*, FMDV inh 37.6% and Marburg entry inh inconclusive.
`CCCOc1ccc(C(=O)NNC(=S)NC(=O)c2ccco2)cc1` gave Vaccinia Venus inconclusive, Sm TGR inh -11.5%, LASV entry inh inconclusive, Vaccinia mCherry 11.2µM*, FMDV inh inconclusive and Marburg entry inh inconclusive.
`O=C(N/N=C/c1ccoc1)c1ccc(Br)cc1` gave Sm TGR inh 5.3% and FMDV inh 23.7%.
Cc1cc(C)c(NC(=O)C2CCN(c3nnc(C)c4c(C)n(-c5ccccc5)nc34)CC2)c(C)c1 was read as Vaccinia Venus -2.2%, Sm TGR inh -4.5%, LASV entry inh 9.5%[46.1 µM], Vaccinia mCherry -15.9% and FMDV inh -11.0%.
CS(=O)(=O)Nc1cccc(C2=NN(C(=O)c3ccccc3)C(c3cccs3)C2)c1 (stereo unspecified) was read as Sm TGR inh 9.3% and FMDV inh 0.0%.
For COc1ccc(S(=O)(=O)Cc2ccc(C(=O)N3CCOCC3)o2)cc1 the results were Vaccinia Venus -2.0%, Sm TGR inh 28.2µM*, Vaccinia mCherry 4.9% and FMDV inh -23.2%.
`Cc1ccc2[nH]c(=O)c(CN(CCCO)S(=O)(=O)c3c(C)ccc4nsnc34)cc2c1` gave Vaccinia Venus -15.0%, Sm TGR inh 8.1%, LASV entry inh 4.7%, Vaccinia mCherry inactive and Marburg entry inh -1.5%.
For O=C(Nc1ccccc1)Nc1nc(-c2ccccc2)cs1 the results were Sm TGR inh 8.5% and FMDV inh -2.8%.
Cc1nc2cc(-c3ccccc3)nn2c(C)c1CCC(=O)NCCc1ccccc1 was read as Vaccinia Venus -6.3%, Sm TGR inh -1.9%, LASV entry inh -3.2%[46.1 µM], Vaccinia mCherry -12.9%, FMDV inh -13.7% and Marburg entry inh 7.0%[46.1 µM].
`Cn1c(=O)c(=O)n(C)c2cc(S(=O)(=O)Nc3ccc4c(c3)OCCO4)ccc21` gave Sm TGR inh -21.5%, LASV entry inh -0.8%, FMDV inh 39.8µM* and Marburg entry inh 8.9%.
Cc1n[nH]c(=S)c2nn(-c3cccc(Cl)c3)c(C)c12 was read as Sm TGR inh 79.4µM* and Marburg entry inh -6.5%.
Clc1ccc(C(c2nnnn2C2CCCC2)N2CCN(Cc3ccncc3)CC2)cc1 (stereo unspecified) was read as Vaccinia Venus -21.3%, Sm TGR inh 0.4%, LASV entry inh 2.2%, Vaccinia mCherry inactive, FMDV inh 6.5% and Marburg entry inh -4.2%.
Screening CCC1CCCCN1C(=O)Cn1c(=O)oc2cc(S(=O)(=O)N3CCCCC3)ccc21 (stereo unspecified) returned Vaccinia Venus 8.9%, Sm TGR inh -0.8%, Vaccinia mCherry -3.4%, FMDV inh 3.9% and Marburg entry inh -2.5%[46.1 µM].

Source: PubChem
